In PubChem BioAssay (EPA / NIEHS):
Records with an inconclusive call do not appear. Activity calls are given as the source filed them. How the source made its calls: active means hit-call score of the fitted dose curve at least 0.9, where 1 is the maximum; inconclusive means response in the unintended direction; inactive means score below 0.9.

molecular target: sheep Cyclooxygenase-2 (Cox2), PTGS2 (gene 443460) (UniProt P79208); assay: NVS_ENZ_oCOX2: NovaScreen (NVS) Enzymatic Assay for sheep Cyclooxygenase-2 (Cox2) (AID 2283231)
Sequence (P79208 whole entry, looked up): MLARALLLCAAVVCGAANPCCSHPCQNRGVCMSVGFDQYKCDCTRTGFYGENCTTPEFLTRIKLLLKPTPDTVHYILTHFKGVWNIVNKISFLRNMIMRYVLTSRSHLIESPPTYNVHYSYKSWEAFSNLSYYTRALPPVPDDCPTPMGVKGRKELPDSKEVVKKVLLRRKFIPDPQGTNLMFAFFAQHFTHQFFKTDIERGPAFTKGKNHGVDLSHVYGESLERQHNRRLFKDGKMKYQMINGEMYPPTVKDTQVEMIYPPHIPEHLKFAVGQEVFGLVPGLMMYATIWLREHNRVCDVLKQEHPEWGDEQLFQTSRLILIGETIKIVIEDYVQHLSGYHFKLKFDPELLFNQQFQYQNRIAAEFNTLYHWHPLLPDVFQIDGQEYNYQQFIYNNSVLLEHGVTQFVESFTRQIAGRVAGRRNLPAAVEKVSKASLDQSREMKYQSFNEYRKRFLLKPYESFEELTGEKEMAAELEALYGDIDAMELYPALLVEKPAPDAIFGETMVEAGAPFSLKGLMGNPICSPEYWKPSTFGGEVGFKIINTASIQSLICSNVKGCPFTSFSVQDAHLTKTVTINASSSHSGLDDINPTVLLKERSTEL
Protocol: NVS_ENZ_oCOX2 is a biochemical, single-readout assay that uses extracted gene-proteins from Ovine placenta in a tissue-based cell-free assay. Measurements were taken 0.66 hour after chemical dosing in a 96-well plate.NVS_ENZ_oCOX2 is one of one assay component(s) measured or calculated from the NVS_ENZ_oCOX2 assay. It is designed to make measurements of enzyme activity, a form of enzyme reporter, as detected with absorbance signals by Colorimetric technology.Data from the assay component NVS_ENZ_oCOX2 was analyzed into 1 assay endpoint. This assay endpoint, NVS_ENZ_oCOX2, was analyzed in the positive analysis fitting direction relative to DMSO as the negative control and baseline of activity. Using a type of enzyme reporter, loss-of-signal activity can be used to understand changes in the enzymatic activity as they relate to the gene PTGS2. Furthermore, this assay endpoint can be referred to as a primary readout, because this assay has produced multiple assay endpoints where this one serves a enzymatic activity function. To generalize the intended target to other relatable targets, this assay endpoint is annotated to the oxidoreductase intended target family, where the subfamily is cyclooxygenase.
Binding assays used specific radioligands (tritiated, iodinated) with non-radioactive competitive displacement ligands in agonist or antagonist protocols (as indicated) and various reference compounds and inhibitors to titrate specific binding to receptors and transporters. Most enzyme assays (CYPs, kinases, phosphatases, proteases, HDACs) used recombinant protein and specific substrates (fluorescence mostly, some colorimetric and radioactive) and inhibitors, followed by a biochemical separation of substrate and product. All assays for the biochemical HTS were initially run in duplicate at a single concentration (10 uM for CYP450 assays and 25 uM for all others). Assay-chemical combinations meeting a pre-defined threshold (e.g., 30% inhibition and other criteria defined below) were then run in singleton concentration-response format with maximum concentration of 20 uM for CYPs and 50 uM for all others. Each assay was run with positive and negative controls, and concurrent controls on every plate. The follow-up (secondary) screen tested active chemical-pairs in concentration series, as well as a few additional assays not tested in the primary screen, some selected negative inactives, and several cases re-run in the concentration series for confirmatory purposes.

outcome, inactive:
C/C=C/c1ccc(OC)cc1
O=NO
Oc1ccccc1O
CCc1nc(N)nc(N)c1-c1ccc(Cl)cc1

AC50, active:
O=C1c2c(O)cccc2Cc2cccc(O)c21 6.81 µM
CN(C)C(=O)NC1(c2ccccc2)CCN(CCC[C@]2(c3ccc(Cl)c(Cl)c3)CCCN(C(=O)c3ccccc3)C2)CC1 4.73 µM
CCc1cc(C2=C(C(=O)O)N(c3ccccc3C(F)(F)F)S(=O)(=O)c3ccccc32)cc2c1OCO2 19.2 µM
COc1ccc(C(=O)Nc2nc3ccccc3c(NCc3ccccc3)c2C#N)cc1 13.7 µM
S=c1[nH]c2ccccc2s1 9.72 µM
Cc1occc(=O)c1O 17.6 µM
